# Measurements published in PubChem BioAssay (NCI).
# The panel holds about 83,000 compounds, 20% with a hit somewhere; the sample as a whole holds those more often.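 Plates (96-well) were seeded with cells, treated with compound at one concentration, and incubated for 48 hours before percent growth was determined.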 Values without a mark were called inactive. Calls of active or inactive are those of the source. How the source made its calls: active means growth percent below 10; inactive means the rest.
# Legend:
# Test in all cases: NCI-60 one-dose screen, 48 h (100 = growth as untreated, 0 = no growth, -100 = all killed)
# SR leukemia = details: 10 µM
# RPMI-8226 leukemia = details: 10 µM
# OVCAR-8 ovarian = details: 10 µM
# OVCAR-5 ovarian = details: 10 µM
# OVCAR-4 ovarian = details: 10 µM
# SK-OV-3 ovarian = details: 10 µM
# IGROV1 ovarian = details: 10 µM
# OVCAR-3 ovarian = details: 10 µM
# HS 578T breast = details: 10 µM
# NCI/ADR-RES ovarian = details: 10 µM
# T-47D breast = details: 10 µM
# BT-549 breast = details: 10 µM
# MDA-MB-435 melanoma = details: 10 µM
# SW-620 colon = details: 10 µM
# MCF7 breast = details: 10 µM unless noted
# HCT-116 colon = details: 10 µM
# KM12 colon = details: 10 µM
# HCC-2998 colon = details: 10 µM
Compound,growth (SR leukemia),growth (RPMI-8226 leukemia),growth (OVCAR-8 ovarian),growth (OVCAR-5 ovarian),growth (OVCAR-4 ovarian),growth (SK-OV-3 ovarian),growth (IGROV1 ovarian),growth (OVCAR-3 ovarian),growth (HS 578T breast) [%],growth (NCI/ADR-RES ovarian),growth (T-47D breast),growth (BT-549 breast),growth (MDA-MB-435 melanoma),growth (SW-620 colon),growth (MCF7 breast),growth (HCT-116 colon),growth (KM12 colon),growth (HCC-2998 colon) [%]
CC(CC(=O)c1ccccc1)c1ccccc1 (stereo unspecified),101%,104%,102%,113%,109%,127%,101%,116%,118,118%,104%,107%,99.8%,102%,105%,106%,113%,–
CC(O)COc1ccc(-c2ccccc2)cc1 (stereo unspecified),94.4%,97.7%,108%,98.9%,111%,105%,115%,108%,106,110%,94%,104%,104%,103%,100%,97.7%,105%,–
CCCNc1ccc(C2=NCCCN2)cc1,96.9%,98.2%,95.4%,101%,100%,107%,86%,99.2%,103,95.2%,97.3%,90%,95.9%,102%,97.7%,97%,94.5%,–
CN(C)Cc1cc(C(C)(C)CC(C)(C)C)ccc1O,87.7%,95.7%,106%,98.5%,86.5%,94.5%,85.7%,88.4%,106,91.5%,86.4%,100%,107%,109%,95.4%,89.3%,104%,–
CCOC(=O)Nc1nn[nH]n1,103%,106%,111%,92.3%,111%,116%,110%,103%,93.7,103%,113%,106%,111%,90.2%,103%,107%,106%,–
O=C(O)[C@@H]1[C@H]2C[C@H]3c4[nH]c5ccccc5c4CCN3C[C@@H]2CC[C@@H]1O,115%,111%,87.6%,105%,103%,115%,114%,111%,102,112%,114%,–,113%,100%,103%,92.6%,113%,135
CC(C)OC(C(=O)O)c1ccccc1 (stereo unspecified),125%,105%,109%,97.1%,96.2%,100%,124%,110%,112,104%,91.5%,100%,115%,103%,93%,101%,105%,–
COc1ncnc2c1cnn2C,82.6%,107%,103%,103%,117%,104%,110%,109%,114,104%,97.1%,95.4%,107%,105%,101%,103%,103%,–
CC1CCC2C(C)(C)C3CC12CC1OC13C (stereo unspecified),117%,108%,105%,105%,99.3%,103%,114%,110%,103,107%,99.3%,107%,107%,98.8%,102%,–,–,127
CCOC(=O)C1=C(C)NC(=O)NC1c1cccs1 (stereo unspecified),76.5%,99.8%,94.1%,122%,117%,105%,113%,118%,99,111%,102%,123%,125%,105%,101%,116%,109%,–
CCC/C=C(/C(C)=O)C(=O)OCC,160%,104%,91.8%,92.7%,89.8%,117%,126%,119%,114,107%,107%,112%,108%,106%,114%,109%,102%,–
O=C1c2ccccc2C(=O)N1OCc1ccccc1,93.4%,102%,105%,97.2%,105%,99.2%,94.4%,105%,113,116%,92.1%,118%,110%,107%,99.5%,99.8%,105%,–
C=CC(=O)OCCCCCCCC,82.6%,104%,105%,101%,109%,108%,114%,103%,109,105%,105%,–,106%,103%,95.3%,100%,101%,104
CCC(C)(C)C1CCC(O)CC1 (stereo unspecified),102%,101%,102%,92.5%,107%,103%,107%,104%,101,96.7%,97.5%,96.6%,112%,101%,104%,98.9%,96%,–
CC(=O)c1c[nH]c2ccccc12,91.4%,110%,98.6%,111%,99.8%,108%,101%,120%,104,107%,97.6%,104%,97.5%,105%,100%,–,120%,108
CC1(C)OC(=O)C(c2ccsc2)C(=O)O1,103%,103%,109%,105%,102%,106%,103%,106%,99,97.7%,90.4%,124%,101%,108%,104%,92.1%,102%,–
CC1C(=O)c2ccccc2CC1C(=O)O (stereo unspecified),95.8%,110%,97%,103%,108%,108%,100%,129%,119,102%,102%,105%,108%,115%,99.3%,–,123%,89.7
C[C@]12CC[C@@H]3c4ccc(OCC(=O)O)cc4CC[C@H]3[C@@H]1CCC2=O,88.5%,121%,109%,107%,95.8%,115%,107%,101%,95.5,96.4%,114%,102%,116%,102%,130%,103%,105%,–
CC1NC(=O)NC1CCCCCC(=O)O (stereo unspecified),118%,84%,94.8%,97.6%,112%,109%,125%,108%,106,113%,101%,105%,117%,105%,99.8%,105%,98.7%,–
O=[N+]([O-])c1ccc(Cl)c(S(=O)(=O)O)c1,89.2%,100%,104%,105%,111%,110%,123%,106%,104,108%,103%,–,117%,107%,98.4%,104%,105%,–

Compound,growth (SR leukemia),growth (RPMI-8226 leukemia),growth (OVCAR-8 ovarian),growth (OVCAR-5 ovarian),growth (OVCAR-4 ovarian),growth (SK-OV-3 ovarian),growth (IGROV1 ovarian),growth (OVCAR-3 ovarian),growth (HS 578T breast) [%],growth (NCI/ADR-RES ovarian),growth (T-47D breast),growth (BT-549 breast),growth (MDA-MB-435 melanoma),growth (SW-620 colon),growth (MCF7 breast),growth (HCT-116 colon),growth (KM12 colon),growth (HCC-2998 colon) [%]
O=[N+]([O-])c1cccc(N=Nc2ccc(O)cc2O)c1,43.1%,29.6%,74.3%,143%,62.3%,101%,83.6%,62.4%,72.7,88.8%,54%,49.8%,87.3%,55.7%,84.3%,14.3%,90.9%,–
CN(C)CCC(=O)c1ccc(O)cc1,105%,89.6%,102%,115%,108%,110%,113%,97.4%,112,106%,96.4%,–,110%,107%,97.7%,106%,99.9%,104
OCCN1CCOCC1,104%,107%,110%,101%,110%,109%,117%,122%,106,116%,106%,115%,116%,113%,94.8%,97.2%,111%,–
Cc1cc(=O)[nH]c(NN=C2CCCC2)n1,103%,107%,112%,99.4%,114%,103%,107%,110%,121,121%,103%,122%,110%,111%,104%,107%,110%,–
CCN(CC)c1ccc2nc3ccc(=[N+](CC)CC)cc-3oc2c1,22.5%,6.38% (active),-9.58% (active),-30.1% (active),-88.7% (active),-9.43% (active),-31.8% (active),-7.91% (active),58.1,90.3%,-2.86% (active),48%,-14.7% (active),6.33% (active),-34.9% (active),–,4.22% (active),40.3
Cc1ccc(O)c(C(=O)c2ccccc2)c1,113%,113%,111%,96.3%,110%,119%,113%,104%,108,105%,109%,99.1%,110%,100%,105%,102%,106%,–
NCCC(=O)c1ccc(Cl)cc1,93.8%,110%,101%,118%,110%,95.7%,117%,105%,109,103%,91.4%,109%,110%,102%,110%,102%,98.1%,–
Nc1nc(N)c(N=Nc2ccc(C(=O)O)cc2)c(N)n1,109%,95.1%,104%,101%,105%,111%,100%,130%,102,101%,100%,97%,103%,90.8%,104%,–,115%,100
Nc1ncnc2[nH]ncc12,26.1%,8.64% (active),6.29% (active),20.5%,-5.84% (active),2.06% (active),6.63% (active),-22.2% (active),37.3,0.445% (active),6% (active),-32.8% (active),15.2%,17.5%,7.48% (active),5.13% (active),18%,–
CC(C)C(C#N)(C(C)C)C(C)C,89.8%,96.5%,109%,108%,109%,109%,103%,107%,106,104%,104%,102%,96.3%,101%,97.7%,–,103%,110
CC(C)C1CCCCC1O (stereo unspecified),130%,105%,109%,91%,118%,109%,130%,117%,105,104%,107%,105%,100%,107%,107%,109%,107%,–
C[N+](C)=c1ccc2nc3c(cc(Nc4ccccc4)c4ccccc43)oc-2c1,22.1%,31.7%,54.4%,80.7%,21.3%,65.3%,67.3%,-28.6% (active),63.6,57.3%,31.8%,41.7%,53.5%,56%,32.5%,47.1%,62.5%,–
COC(=O)C(O)c1ccccc1 (stereo unspecified),108%,111%,108%,97.6%,113%,105%,123%,104%,125,110%,107%,109%,107%,111%,99.3%,–,106%,104
Cn1cnc2nc(Cl)nc(Cl)c21,27.9%,23.4%,24.3%,59.8%,42.4%,61.2%,30.3%,-27.8% (active),72.4,27.1%,56.7%,-28.5% (active),-20.5% (active),22.2%,16.7%,3.41% (active),-40.8% (active),–
COc1ccc(-c2cc3c(nn2)-c2ccccc2C3=O)cc1,-21.8% (active),27.2%,-9.96% (active),83.7%,-26.1% (active),102%,61.6%,-49.3% (active),103,–,77.5%,89.7%,10.4%,4.15% (active),16.2%,32%,37.1%,34.5
CCC(C#N)(CC)c1ccccc1,108%,104%,107%,104%,113%,102%,112%,109%,108,–,95.3%,100%,104%,104%,95.4%,–,106%,–
OC(c1ccccn1)C(O)c1ccccn1 (stereo unspecified),98.7%,108%,102%,90.7%,107%,103%,97.9%,113%,111,–,109%,106%,115%,109%,101%,–,109%,–
O=[N+]([O-])c1ccc(S(=O)(=O)NN=C2CCCCC2)cc1,96.9%,110%,101%,114%,99.5%,100%,103%,114%,141,–,107%,95.5%,114%,114%,102%,97.8%,110%,–
CC12CC3CC1C(C(=O)O2)C3C(=O)O (stereo unspecified),93.1%,108%,104%,97.8%,111%,95.6%,114%,101%,–,97.5%,108%,122%,109%,102%,108%,118%,101%,95.8
